In one experiment the target is OSR1. In words: pooled miR-30 sensor sort-seq; sequence = guide strand. To be noted: shRNA.
TAGGTTGTAGGACTTGGTGAAG: the sensor-assay potency score (higher = more potent) is -1.09. TTGTAGGACTTGGTGAAGTGGC registered a sensor-assay potency score (higher = more potent) of -0.656. Same read-out and setting: next, TTTCCCACACTCTTGACACTTG: -0.209.

Another experiment deals with OTOL1. The description is as above. To be noted: shRNA.
The sequence TTTGGTAATTGGTTCTGCCATT displayed a sensor-assay potency score (higher = more potent) of -0.925. On the same count and under the same terms, next, TTGGTCATTATAGAGAATCTTT: -0.546. TTTCTCTGGACTTGAACTGCTT gave a sensor-assay potency score (higher = more potent) of -0.0808. Same read-out and setting: next, TAGAGCAGTTAAACTTCCCAGT: -0.7; TGAACTGCTTCTTATTCTGGGC: -0.752. Same read-out and setting: with TTCTCTGGACTTGAACTGCTTC the figure was -0.336; with TAGGAAAAAACATATGTCCCAG, -0.389.

As for TTGTCCTTTCACTCCTCCCAAA, the sensor-assay potency score (higher = more potent) is -1.46.

For TCTTTTGACACCTCAAGCCAGA, the sensor-assay potency score (higher = more potent) was -0.531. Still for that read-out and setting: next, TTGAACTGCTTCTTATTCTGGG: 0.431. Same read-out and setting: with TTCCATTCCACTGTCTCCTTTG the figure was -0.205; with TTGCTATTGTGTTCATACCAGC, -1.39.

Another experiment addresses OTOP1. The description is as above. To be noted: shRNA.
TTCCTCAGGACTTTTCTCTTGG: the sensor-assay potency score (higher = more potent) amounted to 0.566. On the same count and under the same terms, with AAAACTGTTGTTATGTTCCCAA the figure was -0.801.

Take AAGCACAGCAGGTCGCTCTTGC: the sensor-assay potency score (higher = more potent) stood at 0.0599. Still for that read-out and setting: next, TTGGTGCTTTGACTCATTGAGG: -1.32; TTGAGTTGGTGCTTTGACTCAT: 0.454. For the sequence TAGAACATGATGAGTGCCGACT, the sensor-assay potency score (higher = more potent) was -0.938.

For TCGTCTATCCTGTAAATCCGGA, the sensor-assay potency score (higher = more potent) was -0.834. The same measure, in the same setting: with TTGAACTGCATCTTCTGGTGCT the figure was 0.911; with AAACAATGTGATACTACCGCGC, -0.348. Turning to TGATACTCTATGTTGAAGGGGT, the sensor-assay potency score (higher = more potent) was 0.574. On the same count and under the same terms, with TTGCAGACTGTGACCACCCGAA the figure was 0.116; with TTGCAGAGGAACAAGAAGGCTG, -0.195.

In the next experiment the target is OTOP2. The experiment is described as above. To be noted: shRNA.
In turn, TAGAAGAGGATCCAGAGCGTTG had a sensor-assay potency score (higher = more potent) of -1.26. Sequence TCGATGATAAACATGTTCTGGA registered a sensor-assay potency score (higher = more potent) of 0.252. TCCACCTCCACTGTGTTGCTGA registered a sensor-assay potency score (higher = more potent) of -0.748. TTGGTGCACAGATTCATCCACC: the sensor-assay potency score (higher = more potent) was -1.03.

For the sequence TTCCACATGACATACAGCATGG, the sensor-assay potency score (higher = more potent) was -1.01. On the same count and under the same terms, next, ATCCACAGAATGACATTGCAGA: -0.488; AAGCAGACAATGTTGAAGCTGT: 0.428; TTGCCAGCAGCATCATCGCAGT: -1.22.

The sequence TAGAAATCCACCTCCACTGTGT displayed a sensor-assay potency score (higher = more potent) of 0.657. Still for that read-out and setting: with TTGAACCTCGTAGATGATGAAG the figure was -1.6; with TAGATGACCAGGGCCTGCCTGG, -1.42. Turning to TTGGTGGTGAGTGTGAACATGA, the sensor-assay potency score (higher = more potent) was -0.459.

Source of the values: the OligoGym collection.
Note: reference of the scale not given here.
